The nature of assay [1]: qHTS assay for measurement of the activity of small molecule inhibitors on Zika virus induced Caspase-3 activity in human iPSC derived neural progenitor cells (hNPCs) (AID 1224857). Note: % of control where 0% means no effect; nearly all actives have a fitted effect of over 65% in size. The method in brief:
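hNPCs seeded 350 cells/well, cultured 16–20 h; compounds added 1 h before ZIKV (2 FFU/cell), 37 C 6 h. Caspase-Glo 3/7 luminescence after 30 min RT; % inhibition from induction scaled to uninfected (0%) and infected (100%) wells.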

Assay [2] in a line: qHTS assay for measurement of the activity of small molecule inhibitors on Zika virus induced Caspase-3 activity in human astrocytoma cells (AID 1224859).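 Note: plate controls were ZIKV-infected untreated cells for no effect and uninfected cells for full effect.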 The method in brief:
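Luminescence read-out (Caspase-Glo 3/7, 30 min RT) of caspase activity in SNB-19 cells infected 6 h with ZIKV, 2 FFU/cell, after 1 h compound pretreatment; % inhibition from induction normalised to uninfected (0%) and infected (100%) wells.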

Assay [3] in a line: Natriuretic polypeptide receptor (hNpr1) antagonism - Pilot counterscreen GloSensor control cell line (AID 1347045; calls by dose curve; note: potency is the fitted concentration of half-maximal effect). The method in brief:
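HEK293 cGMP-sensor cells; 2% GloSensor reagent 2 h RT; LOPAC compounds in 1:5 titrations 30-50 min; 50 uM SNP 20 min; luminescence pre-read and post-read.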

Assay [4] has as its target Atrial natriuretic peptide receptor 2 (Homo sapiens) (UniProt P20594). In words: Natriuretic polypeptide receptor (hNpr2) antagonism - Pilot subtype selectivity assay (AID 1347050; calls by dose curve; note: potency is the fitted concentration of half-maximal effect). An outline of the steps: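 Antagonist mode: compounds (LOPAC1280, seven 1:5 dilutions) added 30 min before 1 nM hNppC stimulation of hNpr2-HEK293 cGMP-sensor cells; luminescence read before and 20 min after agonist at ambient temperature.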

Assay [5] is described as follows: NS1 protein of Zika virus - qHTS assay to identify small molecule inhibitors in human HEK 293 cells (AID 1347053).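 Note: plate controls were infected untreated cells for no effect and uninfected cells for full effect; nearly all actives have a fitted effect of over 55% in size.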 The method in brief:
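Readout was TR-FRET using paired anti-NS1 antibodies after 24 h infection of HEK 293 cells with ZIKV MR766 (MOI = 0.5). Compound preceded virus by 1 h; reduced signal reflects lower NS1 expression.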

Assay [6] has as its target T1, Tyrosine-protein phosphatase non-receptor type substrate 1 (Homo sapiens) + Leukocyte surface antigen CD47 (Homo sapiens) (UniProt P78324+Q08722). Kind of assay: CD47-SIRPalpha protein protein interaction - LANCE assay qHTS validation (AID 1347057; active = well fitted curve in the direction sought with a large enough effect in the signal ratio, with a control signal flat, not every such curve was filed as active; the % refers to the signal ratio; note: 0% is about no effect). The method in brief:
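Inhibition of soluble CD47/SIRPalpha ectodomain association by titrated compounds, measured as 665/615 nm time-resolved FRET ratio after sequential 30 min room-temperature incubations.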

The target in assay [7] is T1, Tyrosine-protein phosphatase non-receptor type substrate 1 (Homo sapiens) + Leukocyte surface antigen CD47 (Homo sapiens). In words: CD47-SIRPalpha protein protein interaction - HTRF assay qHTS validation (AID 1347058; active = well fitted curve in the direction sought with a large enough effect in the signal ratio, not every such curve was filed as active; the % refers to the signal ratio; note: 0% is about no effect). An outline of the steps:
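Soluble extracellular domains (6His-CD47, Avi-tag-biotinylated SIRPalpha) in PBS pH 7.4 with 0.05% IGEPAL CA-630. Compounds were preincubated 30 min at RT with CD47 and anti-His-Eu, then SIRPalpha and SAV-XL665 were added. TR-FRET 665/615 ratio.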

Assay [8] shares this target. In words: CD47-SIRPalpha protein protein interaction - Alpha assay qHTS validation (AID 1347059).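 Note: bead proximity luminescence from CD47 binding SIRPalpha after compound preincubation with SIRPalpha; % is set by controls: 0 for no effect and ±100 for the full control effect.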 The method in brief: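 AlphaScreen signal between CD47-His (12.5 nM) and biotin-SIRPalpha (25 nM) soluble extracellular domains, bead-captured via Ni-NTA and streptavidin. Compounds, in 7-point titrations, met SIRPalpha 30 min before CD47; PBS pH 7.4 with 0.05% IGEPAL.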

Assay [9] has as its target Parathyroid hormone/parathyroid hormone-related peptide receptor (Homo sapiens) (UniProt Q03431). In words: qHTS for PTHR1 Agonists: Optimization Screen against the NCGC LOPAC library (AID 1347079).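 Note: GloSensor cAMP luminescence in HEK-293 GP2 cells expressing human PTHR1 with IBMX; 0% is about no effect.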 An outline of the steps:
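Signal increase flags agonism. GP2 cells, derived from HEK-293, express human PTHR1 and a GloSensor cAMP construct.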

Assay [10] deals with Zika virus NS2B-NS3 protease (unlinked). Kind of assay: Optimization of GU AMC qHTS for Zika virus inhibitors: Unlinked NS2B-NS3 protease assay (AID 1347151). Note: nearly all actives have a fitted effect of over 80% in size. Note: potency is the fitted concentration of half-maximal effect. The method in brief: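 Noncovalent NS2B hydrophilic domain–NS3 protease complex (25 nM final) in 10 mM Tris-HCl pH 8.0, 0.01% Tween 20; AMC substrate, room temperature 15 min (~20% conversion); fluorescence change normalized, 4-parameter Hill fit.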

The target in assay [11] is N-terminal Xaa-Pro-Lys N-methyltransferase 1 (Homo sapiens) (UniProt Q9BV86). Kind of assay: qHTS Assay for Inhibitors of N-terminal methyltransferase 1 (NTMT1): LOPAC validation of the NTMT1 SAHH-coupled ThioGlo3 Assay (AID 1347143).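 Note: SAH from peptide methylation measured as thiol fluorescence via SAHH coupling and ThioGlo3; nearly all actives have a fitted effect of over 70% in size.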 Note: potency is the fitted concentration of half-maximal effect. An outline of the steps:
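NTMT1 125nM + cpds (various conc.), 1 min RT; add SAM 100uM/SAHH 10uM/ThioGlo3 15uM (addition mix). SAHH-coupled thiol detection, Ex340/Em450, t0 and 30 min RT; signal normalized to background. LOPAC 1280-cpd pilot.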

The nature of assay [12]: qHTS profiling of the MIPE4 collection as inhibitors of Plasmodium falciparum (DD2) proliferation (AID 743345; call rule not given here). The note with it: P. falciparum Dd2 in erythrocytes, SYBR Green DNA, 72 h; at 28.5 µM (top of the series). An outline of the steps: (§1)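 Parasite DNA was quantified by SYBR Green I fluorescence (ex 485, em 535 nm) after overnight lysis in saponin/Triton buffer at room temperature. Cultures at 0.3% parasitemia and 2.5% hematocrit were first exposed to compound for 72 h at 37 C; signals were normalised to artemisinin (0.29 uM) and vehicle wells.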

Assay [13] is described as follows: qHTS profiling of the MIPE4 collection as inhibitors of Plasmodium falciparum (DD2) proliferation (Rep 2) (AID 743346; call rule not given here). The conditions noted are these: P. falciparum Dd2 in erythrocytes, SYBR Green DNA, 72 h; at 28.5 µM (top of the series). An outline of the steps: as §1
A short description of assay [14]: qHTS profiling of the MIPE4 collection as inhibitors of Plasmodium falciparum (HB3) proliferation (AID 743347; call rule not given here;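 note: plate controls were DMSO vehicle wells for no effect and artemisinin wells for full effect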). The note with it: P. falciparum HB3 in erythrocytes, SYBR Green DNA, 72 h; at 28.5 µM (top of the series). An outline of the steps: as §1

Inconclusive results are not listed. Active and inactive are the calls of the source. Unless noted, calls come from the whole dose curve; as a rule, active = well fitted curve in the direction sought with a large enough effect; inconclusive = small, poorly fitted or top-dose-only effect, or another doubt; inactive = no such curve, though single readings can be large; an effect the other way counts as inactive or inconclusive.

This is an account of results in PubChem BioAssay (NCATS).

Sequence of Atrial natriuretic peptide receptor 2 (Homo sapiens) (P20594 whole entry, looked up): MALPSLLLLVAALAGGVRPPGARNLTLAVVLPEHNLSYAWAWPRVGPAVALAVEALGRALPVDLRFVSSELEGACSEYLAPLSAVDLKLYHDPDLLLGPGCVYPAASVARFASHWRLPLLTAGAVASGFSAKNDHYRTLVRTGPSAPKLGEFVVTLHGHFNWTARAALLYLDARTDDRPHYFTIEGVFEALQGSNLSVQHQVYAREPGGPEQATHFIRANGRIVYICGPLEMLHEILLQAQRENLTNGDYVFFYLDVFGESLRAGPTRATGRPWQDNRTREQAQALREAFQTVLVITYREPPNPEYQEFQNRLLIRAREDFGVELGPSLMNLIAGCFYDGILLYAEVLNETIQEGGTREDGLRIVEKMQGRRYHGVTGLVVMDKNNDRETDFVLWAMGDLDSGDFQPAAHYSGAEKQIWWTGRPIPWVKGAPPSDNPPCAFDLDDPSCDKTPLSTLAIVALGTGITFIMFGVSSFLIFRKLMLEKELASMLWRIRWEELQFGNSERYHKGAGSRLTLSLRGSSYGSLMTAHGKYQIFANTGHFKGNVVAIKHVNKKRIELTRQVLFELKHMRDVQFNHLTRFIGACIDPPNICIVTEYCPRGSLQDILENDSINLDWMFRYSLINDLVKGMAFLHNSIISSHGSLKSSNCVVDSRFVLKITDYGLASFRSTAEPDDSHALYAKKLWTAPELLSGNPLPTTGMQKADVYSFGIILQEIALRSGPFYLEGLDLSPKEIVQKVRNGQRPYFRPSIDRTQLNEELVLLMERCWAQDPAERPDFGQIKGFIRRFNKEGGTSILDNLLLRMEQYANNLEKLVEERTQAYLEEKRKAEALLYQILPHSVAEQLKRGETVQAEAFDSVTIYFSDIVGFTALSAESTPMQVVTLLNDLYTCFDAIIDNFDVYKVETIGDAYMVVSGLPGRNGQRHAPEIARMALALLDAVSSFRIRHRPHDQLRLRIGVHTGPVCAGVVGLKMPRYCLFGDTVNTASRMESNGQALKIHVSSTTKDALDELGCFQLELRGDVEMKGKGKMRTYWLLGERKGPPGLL
T1 sequence (P78324 whole entry, looked up, the tested form may be a part): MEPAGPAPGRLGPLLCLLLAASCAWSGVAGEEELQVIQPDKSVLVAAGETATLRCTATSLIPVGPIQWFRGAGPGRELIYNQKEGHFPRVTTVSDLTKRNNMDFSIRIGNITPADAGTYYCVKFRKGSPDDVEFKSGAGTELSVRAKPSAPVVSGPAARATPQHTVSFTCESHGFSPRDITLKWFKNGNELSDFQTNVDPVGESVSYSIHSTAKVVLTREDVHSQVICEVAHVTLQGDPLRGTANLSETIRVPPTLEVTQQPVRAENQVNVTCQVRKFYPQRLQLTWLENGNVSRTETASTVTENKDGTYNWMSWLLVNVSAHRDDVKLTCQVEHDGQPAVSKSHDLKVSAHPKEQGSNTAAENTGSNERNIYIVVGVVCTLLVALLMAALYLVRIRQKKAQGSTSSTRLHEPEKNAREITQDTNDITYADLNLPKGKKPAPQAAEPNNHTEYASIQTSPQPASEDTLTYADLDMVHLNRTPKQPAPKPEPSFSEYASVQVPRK
T1 sequence (Q08722 whole entry, looked up, the tested form may be a part): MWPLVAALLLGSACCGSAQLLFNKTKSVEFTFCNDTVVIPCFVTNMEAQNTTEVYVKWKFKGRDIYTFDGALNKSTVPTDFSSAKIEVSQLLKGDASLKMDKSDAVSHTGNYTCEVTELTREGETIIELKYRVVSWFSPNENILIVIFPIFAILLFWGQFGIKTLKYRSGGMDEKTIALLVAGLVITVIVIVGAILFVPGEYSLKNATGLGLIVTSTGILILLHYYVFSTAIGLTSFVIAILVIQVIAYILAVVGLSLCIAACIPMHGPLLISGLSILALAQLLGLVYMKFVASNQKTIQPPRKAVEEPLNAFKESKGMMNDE
Sequence of N-terminal Xaa-Pro-Lys N-methyltransferase 1 (Homo sapiens) (Q9BV86 whole entry, looked up): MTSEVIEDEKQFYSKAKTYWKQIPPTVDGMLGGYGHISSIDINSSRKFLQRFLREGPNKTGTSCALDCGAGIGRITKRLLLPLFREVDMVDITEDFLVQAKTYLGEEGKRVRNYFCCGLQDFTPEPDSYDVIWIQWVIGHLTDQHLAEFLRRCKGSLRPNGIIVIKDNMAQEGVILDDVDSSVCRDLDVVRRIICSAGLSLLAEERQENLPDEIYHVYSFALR
Sequence of Parathyroid hormone/parathyroid hormone-related peptide receptor (Homo sapiens) (Q03431 whole entry, looked up): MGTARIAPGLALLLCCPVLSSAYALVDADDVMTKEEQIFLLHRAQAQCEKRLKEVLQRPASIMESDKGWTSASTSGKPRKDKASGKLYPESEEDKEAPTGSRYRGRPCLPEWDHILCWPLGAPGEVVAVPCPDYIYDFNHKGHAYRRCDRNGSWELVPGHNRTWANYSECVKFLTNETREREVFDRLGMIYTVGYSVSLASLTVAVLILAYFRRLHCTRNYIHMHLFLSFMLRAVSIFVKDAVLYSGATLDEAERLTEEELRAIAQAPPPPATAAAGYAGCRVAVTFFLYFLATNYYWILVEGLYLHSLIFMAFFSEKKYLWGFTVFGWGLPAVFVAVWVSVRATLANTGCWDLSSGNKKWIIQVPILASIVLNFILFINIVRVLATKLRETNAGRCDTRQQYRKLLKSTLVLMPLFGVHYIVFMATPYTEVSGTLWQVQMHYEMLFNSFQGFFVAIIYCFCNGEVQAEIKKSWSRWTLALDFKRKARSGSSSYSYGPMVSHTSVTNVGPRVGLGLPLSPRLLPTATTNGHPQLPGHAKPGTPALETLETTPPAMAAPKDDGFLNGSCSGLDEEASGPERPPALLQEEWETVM

`COc1cccc(OC)c1OCCNCC1CSc2ccccc2O1` (stereo not given): the Potency entry in assay [1], in [2], in assay [3], in assay [4], in assay [5] and in assay [6] was “inactive” each time. The Potency result in [8], in assay [9] and in assay [10] was “inactive” each time. Moreover, the result in assay [7] was inactive.
Take `OC[C@H]1O[C@H](n2cnc3c(N[C@H]4CCC[C@@H]4O)ncnc32)[C@H](O)[C@@H]1O`: the Potency result in assay [1], in [2], in assay [3], in assay [4], in [5] and in [6] was “inactive” each time. Further, the Potency result in assay [8], in assay [9], in [11] and in assay [10] was “inactive” in each case. For the same compound, the result in [7] was inactive.
Take `CCCCCCCCCCCCCCCCCCOC[C@H](COP(=O)([O-])OCC[N+](C)(C)C)OC`: the Potency entry in [1], in assay [2], in assay [5], in assay [6], in assay [8] and in assay [9] was “inactive” in each case. In addition, the Potency entry in assay [11] and in assay [10] was “inactive” each time. Also, the figures for the Potency in assay [3] and in assay [4] were 14.7 µM (active) and 8.26 µM (active), respectively. Further, the result in [7] was inactive.
`CNCCNS(=O)(=O)c1cccc2cnccc12`: the Potency result in [1], in assay [2], in assay [3], in assay [4], in assay [5] and in assay [6] was “inactive” in each case. The Potency entry in assay [8], in assay [9] and in assay [10] was “inactive” throughout. Also, the outcome in [7] was inactive.
With `CCCCCCN(CCCCCC)C(=O)Cc1c(-c2ccc(F)cc2)[nH]c2ccccc12`, the Potency result in assay [1], in [2], in [3], in assay [4], in assay [5] and in assay [8] was “inactive” in each case. Further, the Potency entry in [9] was “inactive”. Also, in [7], the result was inactive. Moreover, the Potency was 79.4 µM (active) in assay [11] and 21.2 µM (active) in [10].
On to `COc1cc(N)c(Cl)cc1C(=O)OCCN1CCCCC1`, for which the Potency result in [1], in [2], in [3], in [4], in assay [5] and in assay [8] was “inactive” each time. Moreover, the Potency result in assay [9], in assay [11] and in assay [10] was “inactive” throughout. Also, in [7], the outcome was inactive.
For `O=c1[nH]c2ccccc2c2ccccc12`, the Potency result in assay [1], in assay [2], in [3], in assay [4], in assay [5] and in assay [6] was “inactive” in each case. The Potency entry in [8] and in assay [9] was “inactive” in each case. Also, the result in assay [7] was inactive. Besides, the Potency in [10] was 26.7 µM (active).
With `COc1ccc(-c2ccc(N)[n+](CCCC(=O)O)n2)cc1`, the Potency entry in [1], in [2], in assay [3], in [4], in [5] and in [8] was “inactive” in each case. In addition, the Potency result in assay [9], in assay [11] and in assay [10] was “inactive” each time.
As to `N#CC(=C(\N)Sc1ccccc1N)/C(C#N)=C(/N)Sc1ccccc1N`, the Potency entry in assay [1], in assay [2], in [4], in assay [5], in assay [6] and in assay [8] was “inactive” throughout. In addition, the results for the Potency in assay [3] and in assay [11] were 18.5 µM (active) and 56.2 µM (active), respectively.
Turning to `NC1CONC1=O` (stereo not given), in assay [12], the parasite growth remaining, % of DMSO control (lower = more inhibition) worked out at 99.7%. The same compound registered a parasite growth, % of control (lower = inhibition) in [13] of 78.4%. For the same compound, the growth, % of control in [14] was determined as 106%. Also, the Potency result in assay [1], in assay [2], in assay [3], in [4], in assay [5] and in [6] was “inactive” throughout. Also, the Potency entry in assay [8], in [9], in assay [11] and in assay [10] was “inactive” throughout. Further, the outcome in assay [7] was inactive.
As to `NC[C@@H]1O[C@H](c2ccccc2)Cc2c1ccc(O)c2O`, the Potency entry in assay [1], in [2], in assay [3], in assay [4], in assay [5] and in assay [6] was “inactive” each time. The Potency entry in assay [8], in assay [9] and in assay [10] was “inactive” throughout.
Take `COc1ccccc1N1CCN(CCN(C(=O)c2ccc(F)cc2)c2ccccn2)CC1`: the Potency entry in [1], in assay [2], in [3], in [4], in assay [5] and in assay [9] was “inactive” throughout. The Potency result in assay [11] and in assay [10] was “inactive” in each case.
`Cc1nc2c(OCc3ccccc3)cccn2c1CC#N`: the Potency entry in assay [1], in assay [2], in assay [3], in assay [4], in assay [5] and in [6] was “inactive” each time. The Potency result in assay [8], in assay [9], in assay [11] and in assay [10] was “inactive” in each case. For the same compound, the outcome in assay [7] was inactive.
`O=[N+]([O-])c1cccc2c(Br)[nH]nc12`: the Potency result in assay [1], in assay [2], in assay [3], in assay [4], in [5] and in assay [8] was “inactive” in each case. Further, in assay [10], the Potency entry is “inactive”.
With `O=C(O)C1CCNCC1`, the Potency result in assay [1], in [2], in [3], in assay [4], in [5] and in assay [6] was “inactive” each time. Also, the Potency result in assay [8], in assay [9], in assay [11] and in assay [10] was “inactive” in each case. Moreover, in assay [7], the result was inactive.
As to `CCSC(=N)N`, the Potency entry in [1], in [2], in [3], in assay [4], in assay [5] and in assay [6] was “inactive” each time. The Potency entry in assay [8], in assay [9], in assay [11] and in assay [10] was “inactive” each time. Further, the outcome in assay [7] was inactive.
Regarding `CC[C@@H]1Cc2cc(O)ccc2C2=C1c1ccc(O)cc1C[C@H]2CC`, the Potency result in assay [1], in assay [2], in assay [4], in assay [5], in assay [8] and in assay [9] was “inactive” in each case. In addition, the Potency entry in assay [10] was “inactive”. Moreover, the Potency is 20.7 µM (active) in assay [3] and 79.4 µM (active) in assay [11].
Turning to `N[C@@H](Cc1ccc(O)c(I)c1)C(=O)O`, the Potency result in assay [1], in assay [2], in assay [3], in assay [4], in [5] and in [6] was “inactive” each time. Also, the Potency entry in assay [8], in assay [9], in [11] and in [10] was “inactive” throughout. Besides, in assay [7], the outcome was inactive.
